We go through 8 molecules from PubChem BioAssay.

Test [1] is described as follows: E. coli DRC41 culture turbidity changes, primary screen, E. coli filamentation inducer project, strain DRC41, OD650, 48 h (AID 1152).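 Note: E. coli MC1000 strain DRC41 lacking acrAB efflux pump and sulA.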 The note with it: E. coli DRC41 (acrAB sulA), higher = more signal, called active from +8 up or from −8 down.
Test [2] can be described thus: small-molecule binders of probe aLefty1, primary screen, biochemical, small-molecule microarray, 635/667 nm fluorescence (AID 1153).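 Note: score merges spot fluorescence with signal-to-noise ratio from the scanned slide images.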 The settings on record: higher = more signal.
The nature of test [3]: PSAC antagonists in infected red cells, primary screen, cell-based, P. falciparum Indochina, OD700, 1 h (AID 1154). The settings on record: P. falciparum Indochina infected RBC osmotic lysis, higher = more signal, called active from +8 up or from −8 down.
Test [4] in a line: PSAC antagonists in infected red cells, primary screen, cell-based, P. falciparum Indochina, OD700, 2 h (AID 1155).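 Note: lysis reports solute entry through the parasite surface anion channel PSAC; channel blockers reduce lysis of infected cells.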 The note with it: P. falciparum Indochina infected erythrocytes, osmotic lysis OD700; higher = more signal, called active from +8 up or from −8 down.
A short description of test [5]: osmotic lysis modulators in infected erythrocytes, primary screen, PSAC antagonist project, cell-based, P. falciparum Indochina, OD700, 3 h (AID 1156). The settings on record: higher = more signal, called active from +8 up or from −8 down.
Test [6] in a line: PSAC antagonists in infected red cells, primary screen, cell-based, P. falciparum Indochina, OD700, 18 h (AID 1157). The note with it: P. falciparum Indochina infected erythrocytes, osmotic lysis OD700, 18 h; higher = more signal, called active from +8 up or from −8 down.
Test [7] in a line: modulators of S6 phosphorylation in cells, primary screen, cell-based, A549, cytoblot, luminescence, serum-stimulated (AID 1158).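 Note: serum-stimulated A549 lung adenocarcinoma cells; signal is phosphorylated S6 detected by cytoblot immunostaining with HRP secondary.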 The note with it: A549 phospho-S6 cytoblot, 5 h, higher = more signal.
Test [8] deals with NADPH oxidase 2 (Homo sapiens) (UniProt P04839). As to the kind of experiment: NOX2-dependent H2O2 signal modulators, primary screen, NOX inhibitor project, cell-based, HEK293-NOX2, PMA-stimulated, Amplex Red fluorescence (AID 1159). Note: test concentration not given here. The settings on record: 45 min, higher = more signal, called active from +8 up or from −8 down.
NADPH oxidase 2 (Homo sapiens), sequence (P04839 whole entry, looked up): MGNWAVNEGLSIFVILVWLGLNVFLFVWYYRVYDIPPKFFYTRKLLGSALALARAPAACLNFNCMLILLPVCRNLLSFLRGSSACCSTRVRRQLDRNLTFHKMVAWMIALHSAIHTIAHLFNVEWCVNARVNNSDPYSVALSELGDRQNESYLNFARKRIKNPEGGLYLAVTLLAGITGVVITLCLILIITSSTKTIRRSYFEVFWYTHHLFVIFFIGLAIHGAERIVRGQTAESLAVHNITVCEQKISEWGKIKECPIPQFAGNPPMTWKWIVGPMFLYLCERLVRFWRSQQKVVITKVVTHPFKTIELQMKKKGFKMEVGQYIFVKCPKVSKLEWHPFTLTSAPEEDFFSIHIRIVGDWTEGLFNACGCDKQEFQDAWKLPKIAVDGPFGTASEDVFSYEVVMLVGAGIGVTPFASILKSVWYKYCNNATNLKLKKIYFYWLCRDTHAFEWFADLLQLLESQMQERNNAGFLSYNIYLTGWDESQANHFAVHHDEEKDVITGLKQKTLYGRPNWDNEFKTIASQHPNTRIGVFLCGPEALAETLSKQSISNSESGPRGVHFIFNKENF
Test [9] has as its target NADPH oxidase 4 (Homo sapiens) (UniProt Q9NPH5). As to the kind of experiment: NOX4-dependent H2O2 signal modulators, primary screen, NOX inhibitor project, cell-based, HEK293-NOX4, tetracycline-induced, Amplex Red fluorescence (AID 1160). The note with it: 45 min, higher = more signal, called active from +8 up or from −8 down.
In test [10] the target is NADPH oxidase 5 (Homo sapiens) (UniProt Q96PH1). Kind of test: NOX5-dependent H2O2 signal modulators, primary screen, NOX inhibitor project, cell-based, HEK293-NOX5, Amplex Red fluorescence (AID 1161). The note with it: HEK293-NOX5, ionomycin, 45 min, higher = more signal.
NADPH oxidase 5 (Homo sapiens), sequence (Q96PH1 whole entry, looked up): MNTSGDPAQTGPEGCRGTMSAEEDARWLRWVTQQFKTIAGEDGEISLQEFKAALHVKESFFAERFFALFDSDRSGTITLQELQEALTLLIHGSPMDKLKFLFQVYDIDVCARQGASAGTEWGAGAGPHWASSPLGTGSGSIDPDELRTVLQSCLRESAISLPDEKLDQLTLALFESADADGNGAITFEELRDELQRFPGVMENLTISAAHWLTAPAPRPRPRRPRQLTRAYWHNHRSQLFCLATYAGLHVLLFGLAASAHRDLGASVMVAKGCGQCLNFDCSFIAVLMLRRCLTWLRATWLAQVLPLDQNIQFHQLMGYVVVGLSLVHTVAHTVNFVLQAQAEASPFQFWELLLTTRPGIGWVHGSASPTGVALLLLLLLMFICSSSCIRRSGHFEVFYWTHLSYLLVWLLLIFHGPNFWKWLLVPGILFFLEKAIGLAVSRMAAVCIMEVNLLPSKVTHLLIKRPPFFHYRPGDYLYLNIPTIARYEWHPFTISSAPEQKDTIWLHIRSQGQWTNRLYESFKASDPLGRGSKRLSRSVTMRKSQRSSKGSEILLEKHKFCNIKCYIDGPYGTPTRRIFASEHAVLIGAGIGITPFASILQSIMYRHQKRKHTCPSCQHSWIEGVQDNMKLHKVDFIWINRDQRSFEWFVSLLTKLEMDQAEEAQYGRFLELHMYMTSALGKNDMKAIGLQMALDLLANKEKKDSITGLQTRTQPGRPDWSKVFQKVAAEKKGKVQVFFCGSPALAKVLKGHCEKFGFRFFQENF
The nature of test [11]: A549 cell viability effects, profiling panel, calcein-AM fluorescence, 48 h, basal (AID 1162). Note: test concentration not given here. The note with it: higher = more signal.
Test [12] in a line: adipocyte viability effects, profiling panel, cell-based, 3T3-L1 adipocytes, calcein-AM fluorescence, 48 h, basal (AID 1163). Note: test concentration not given here. The settings on record: 3T3-L1 adipocytes viability, higher = more signal.
The nature of test [13]: HepG2 cell viability effects, profiling panel, calcein-AM fluorescence, 48 h, basal (AID 1164). Note: test concentration not given here. The note with it: higher = more signal.
Test [14] is described as follows: MM1S cell viability effects, profiling panel, calcein-AM fluorescence, 48 h, basal (AID 1165).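 Note: viability of MM1S multiple myeloma cells under basal unstimulated conditions; test concentration not given here.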 The settings on record: higher = more signal.
Test [15] is described as follows: basal RPMI8226 viability, no added stimulus, profiling panel, cell-based, calcein-AM fluorescence, 48 h, PK04 Diversity Set (AID 1166).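 Note: cells grown under basal conditions without added stimulus; test concentration not given here.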 The note with it: RPMI8226 myeloma viability, higher = more signal.
Test [16] can be described thus: basal HepG2 mitochondrial membrane potential changes, profiling panel, cell-based, JC-1 fluorescence, 24 h, 100 nL compound (AID 1167). Note: test concentration not given here. The settings on record: higher = more signal.
The nature of test [17]: basal 3T3-L1 adipocyte mitochondrial potential changes, profiling panel, cell-based, JC-1 fluorescence, 3T3-L1 adipocytes, 24 h, 100 nL compound (AID 1168). Note: test concentration not given here. The settings on record: JC-1 mitochondrial fluorescence, higher = more signal, called active from +8 up or from −8 down.
Test [18] can be described thus: basal RPMI8226 mitochondrial membrane potential changes, profiling panel, cell-based, JC-1 fluorescence, 24 h, 100 nL compound (AID 1169). Note: test concentration not given here. The note with it: RPMI8226 myeloma, JC-1 mitochondrial potential fluorescence, higher = more signal.
The nature of test [19]: basal MM1S mitochondrial membrane potential changes, profiling panel, cell-based, JC-1 fluorescence, 24 h, 100 nL compound (AID 1170). Note: test concentration not given here. The settings on record: higher = more signal.
Test [20] is described as follows: A549 lung cancer cell viability effects, profiling panel, resazurin fluorescence, 24 h, PK04 Diversity Set (AID 1171). Note: test concentration not given here. The settings on record: higher = more signal, called active from +8 up or from −8 down. On the technique in general: The colour change of resazurin is a common sign of viable cells or microbes.

Activity calls are given as the source filed them.

NADPH oxidase 4 (Homo sapiens), sequence (Q9NPH5 whole entry, looked up): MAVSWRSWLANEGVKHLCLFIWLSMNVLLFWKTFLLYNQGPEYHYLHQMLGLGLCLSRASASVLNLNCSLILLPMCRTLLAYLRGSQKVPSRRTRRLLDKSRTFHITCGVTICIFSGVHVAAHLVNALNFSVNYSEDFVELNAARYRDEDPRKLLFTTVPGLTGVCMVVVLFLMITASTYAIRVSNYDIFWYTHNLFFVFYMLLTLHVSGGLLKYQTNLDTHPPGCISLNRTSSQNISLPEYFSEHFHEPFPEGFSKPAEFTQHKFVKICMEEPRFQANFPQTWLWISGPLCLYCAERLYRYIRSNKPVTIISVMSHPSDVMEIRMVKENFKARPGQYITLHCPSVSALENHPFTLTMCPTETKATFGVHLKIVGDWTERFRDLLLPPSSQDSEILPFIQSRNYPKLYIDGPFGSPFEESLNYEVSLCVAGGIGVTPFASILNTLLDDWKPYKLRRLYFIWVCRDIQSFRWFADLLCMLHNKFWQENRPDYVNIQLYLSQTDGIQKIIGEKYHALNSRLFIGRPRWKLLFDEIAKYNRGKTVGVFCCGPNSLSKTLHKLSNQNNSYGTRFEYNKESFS

Take `CCOC(=O)[C@H](Cc1ccccc1)NC(=O)CCC1CC(OC(=O)NCCc2ccc(F)cc2)CC2(CCCC(COC(=O)NCCc3ccc(Cl)cc3)O2)O1` (stereo not given in full): the z-score was 0.0991 (inactive) in test [1]; 1.13 (inactive) in test [3]; -0.525 (inactive) in test [4]; 0.056 (inactive) in test [5]; 0.126 (inactive) in [6]; 0.406 in test [7]. Also, the z-score was 0.526 (inactive) in test [8]; 0.311 (inactive) in test [9]; 1.13 in test [10]; -0.648 in test [11]; -0.224 in test [12]; -0.44 in [13]. The z-score was -1.91 in test [14]; -1.94 in test [15]; -0.0496 in [16]; -0.305 (inactive) in test [17]; 0.158 in test [18]; -0.56 in [19]. The z-score in [20] is 0.0031 (inactive). In test [2], this molecule displayed a composite z-score of -0.0244.
Regarding `O=C1[C@H]2[C@H]3[C@H](O)[C@H](O)CC(=NOC[C@@H](O)COCc4ccco4)[C@@H]3CC[C@H]2C(=O)N1C[C@@H]1CCCO1`, the z-score is 0.916 (inactive) in test [1]; 2.05 (inactive) in [3]; 0.544 (inactive) in test [4]; -0.0602 (inactive) in test [5]; 0.329 (inactive) in [6]; -0.605 in test [7]. The z-score in [8] was 0.222 (inactive); in [9], 0.374 (inactive); in test [10], 0.382; in test [11] it was 0.863; in test [12], -1.2; in test [13], -0.128. Moreover, the z-score is 0.524 in [14]; -0.295 in test [15]; 0.607 in [16]; 1.25 (inactive) in test [17]; -0.32 in [18]; -0.796 in [19]. In addition, the z-score in [20] is 0.0753 (inactive). The composite z-score in test [2] is -0.0061.
For the molecule `CC(C)(C)N1C(=O)[C@H]2[C@H]3[C@H](O)[C@H](O)CC(=O)[C@H]3CC[C@H]2C1=O`, the z-score is -0.714 (inactive) in [1]; -0.0882 (inactive) in [3]; 0.499 (inactive) in [4]; -0.933 (inactive) in test [5]; 0.183 (inactive) in test [6]; 1.23 in test [7]. For the same molecule, the z-score in [8] is 1.22 (inactive); in test [9], -1.36 (inactive); in test [10], 0.0957; in test [11], -0.568; in test [12] it was 0.372; in [13], 0.258. Besides, the z-score in [14] is -1; in test [15], -0.27; in test [16], 0.192; in [17], -0.445 (inactive); in test [18], 0.651; in [19], -0.512. In addition, the z-score in [20] was -0.644 (inactive). Moreover, in [2], the composite z-score is -0.144.
As to `CO[C@H]1COC(=O)CCC[C@@H](C)[C@H](OC)COC(=O)[C@@H]2CCCN2C(=O)CC=C[C@@H]1C`, the z-score was -0.704 (inactive) in test [1]; -1.11 (inactive) in [3]; -1.08 (inactive) in test [4]; -0.186 (inactive) in [5]; -0.939 (inactive) in test [6]; -0.112 in [7]. The z-score in [8] was -0.336 (inactive); in test [9] it was -0.00577 (inactive); in [10], 0.282; in [11], -0.395; in test [12], 0.376; in test [13] it was 0.308. Further, the z-score was 0.149 in test [14]; -0.193 in test [15]; -0.0779 in [16]; -0.0693 (inactive) in [17]; -0.0032 in test [18]; -0.87 in [19]. For the same molecule, the z-score in [20] was -0.186 (inactive). The same molecule registered a composite z-score in test [2] of -0.005.
On to `CO[C@H]1COC(=O)[C@@H](C)COC(=O)[C@H](C)NC(=O)CC=C[C@H]1C`, for which the z-score in test [1] was -0.0819 (inactive); in [3], -0.0875 (inactive); in test [4], 0.725 (inactive); in test [5], 0.76 (inactive); in [6], 0.403 (inactive); in test [7], -0.144. For the same molecule, the z-score is 1.72 (inactive) in test [8]; 0.315 (inactive) in test [9]; 0.895 in test [10]; -0.235 in test [11]; 0.18 in test [12]; 0.314 in test [13]. The z-score was 0.0766 in test [14]; 0.235 in [15]; 0.631 in test [16]; 0.118 (inactive) in test [17]; -0.693 in test [18]; 0.86 in test [19]. The z-score in [20] is 0.488 (inactive). Moreover, the composite z-score in [2] is -0.0186.
As to `COC(=O)CC=C[C@@H](C)[C@@H](C=NO[C@@H]1O[C@H](COC(C)=O)[C@@H](OC(C)=O)[C@H](OC(C)=O)[C@H]1OC(C)=O)OC`, the z-score in test [1] was -0.477 (inactive); in test [3] it was 0.683 (inactive); in test [4] it was 0.547 (inactive); in test [5] it was -0.193 (inactive); in [6], 0.416 (inactive); in test [7], -0.474. Further, the z-score in [8] is 1.26 (inactive); in test [9], 0.729 (inactive); in test [10], 0.688; in [11], -0.999; in [12], -0.351; in [13], 0.2. Moreover, the z-score was -0.171 in [14]; 0.418 in test [15]; -0.699 in test [16]; -1.19 (inactive) in test [17]; 0.128 in test [18]; -0.0985 in test [19]. Further, the z-score in [20] was 1 (inactive). The same molecule registered a composite z-score in test [2] of 0.142.
For the molecule `CC(C)=CCCC(C)=CCON=C1C[C@@H](O)[C@@H](O)[C@@H]2[C@@H]3C(=O)N(C(C)(C)C)C(=O)[C@@H]3CC[C@H]12`, the z-score was 0.367 (inactive) in test [1]; -0.22 (inactive) in test [3]; 0.28 (inactive) in test [4]; -0.921 (inactive) in test [5]; -0.138 (inactive) in test [6]; -0.443 in test [7]. The z-score in [8] was 0.799 (inactive); in [9], 0.427 (inactive); in test [10], 0.0706; in test [11] it was 0.0088; in test [12] it was 0.729; in [13], -0.465. For the same molecule, the z-score in test [14] was 0.387; in test [15], -0.306; in test [16], -0.00723; in test [17], 0.111 (inactive); in [18], -0.15; in test [19], 0.598. For the same molecule, the z-score in test [20] is -0.624 (inactive). The molecule further showed a composite z-score in test [2] of -0.0603.
For `COC(=O)[C@@H]1CC[C@H](C)[C@@H](c2ccc(C)cc2)N1C(=O)c1ccc(C=NO[C@H](C)c2cn([C@H](CO)Cc3ccccc3)nn2)cc1`, the z-score is -0.25 (inactive) in test [1]; 18.8 (active) in [3]; 2.92 (inactive) in test [4]; 1.91 (inactive) in test [5]; 1.25 (inactive) in test [6]; -0.0872 in test [7]. For the same molecule, the z-score in test [8] was -0.0504 (inactive); in test [9], -0.591 (inactive); in [10], -1.71; in test [11], 0.354; in test [12], 0.747; in [13], -1.31. Further, the z-score in test [14] is 0.005; in [15] it was -2.98; in test [16], -0.701; in test [17] it was -1.55 (inactive); in test [18] it was -0.041; in [19], 0.697. The z-score in [20] was -0.0166 (inactive). In [2], this molecule gave a composite z-score of 0.342.
